In PubChem BioAssay one finds outcome, inhibition and activation data, which are given here for eight compounds.

For some assays here: Entries with a potency or affinity are not part of this list. Calls of active or inactive are those of the source.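 The calls were made as follows, unless noted: active = compound raising the membrane signal above positive-control mean plus 3 SD in both repeats, and a primary screen hit; inactive = the rest.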

The subject of assay [1] is TRPC4 beta (transient receptor potential cation channel C4), mouse. Briefly: activators of mouse TRPC4 channel, confirmation, cell-based, Fluo4 calcium, HEK293 TRPC4beta/mu-opioid, duplicates, 10 µM (AID 2426;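 active = fluorescence ratio normalized to control raised more than 50% in primary screen plus both repeat runs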). The note with it: Fluo4 calcium fluorescence, at 10 µM; hits give high values.
Assay [2] concerns transient receptor potential cation channel C4 beta (TRPC4), mouse. The experiment in a line: activators of mouse TRPC4 channel, confirmation, cell-based, second round, Fluo4, HEK293 TRPC4beta/mu-opioid, 1 µM (AID 2461;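 active = primary screen active and over 50% activation in each of two duplicate runs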). Particulars: Fluo4 calcium fluorescence, at 1 µM; hits give high values.
Assay [3] concerns TRPC4 (transient receptor potential cation channel C4 beta), mouse. The experiment in a line: positive allosteric modulators of mouse TRPC4, confirmation, cell-based, second round, Fluo-4, HEK293 TRPC4beta/mu-opioid, 1 µM (AID 2554;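 active = primary screen hit whose fluorescence ratio, in both repeats, exceeds the weak agonist control mean by 3 SD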). The note with it: DAMGO EC20, Fluo-4 calcium flux, at 1 µM; hits give high values. A general note: Calcium flux is commonly read through the fluorescence of an indicator in the cells.

Assay [4] relates to TRPC4 beta (transient receptor potential cation channel C4), mouse. Briefly: positive allosteric modulators of mouse TRPC4, confirmation, cell-based, Fluo-4, HEK293 TRPC4beta/mu-opioid (AID 2555;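 active = primary screen hit whose calcium fluorescence ratio, in both repeats, exceeds the weak agonist control mean by 3 SD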). Particulars: DAMGO EC20, Fluo-4 calcium flux, at 10 µM; hits give high values.
The target in assay [5] is Short transient receptor potential channel 4 (Mus musculus) (UniProt Q9QUQ5). Briefly: inhibitors of mouse TRPC4 channel, confirmation, cell-based, Fluo4, HEK293 TRPC4beta/mu-opioid (AID 2636;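 active = calcium signal cut by more than 3 SD below the full-agonist control yet still positive, in both repeats and the earlier primary screen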). The note with it: DAMGO, Fluo4 calcium flux, at 10 µM; hits give high values.
Assay [6] shares this target. The experiment in a line: inhibitors of mouse TRPC4 channel, confirmation, cell-based, second round, Fluo4, HEK293 TRPC4beta/mu-opioid, 1 µM (AID 2637;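 active = calcium signal ratio cut to more than 3 SD under the fully stimulated control mean yet still positive, in both repeats and the primary screen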;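 as to inhibition: percent of integrated ratio relative to wells lacking test compound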). The note with it: Fluo4 calcium flux, DAMGO, at 1 µM; hits give high values.
Assay [7] shares this target. Briefly: mouse TRPC4 channel activators, dose response, cell-based, HEK293 TRPC4/mu-opioid, Fluo-4 calcium (AID 434937;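 active = primary screen activator hit with a dose response curve and TRPC4 channel activation at any tested dose; inactive = no activation, no dose response, or not a primary hit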).
Assay [8] has the same target. The experiment in a line: TRPC4 positive allosteric modulators, dose response, cell-based, HEK293 TRPC4/mu-opioid, Fluo-4 calcium, EC20 DAMGO (AID 434941;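 active = earlier screen potentiator hit that boosts the TRPC4 ion channel at some dose, with a dose response; inactive = no potentiation, no dose response, or not a prior hit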;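 also: calcium entry triggered by an EC20 dose of DAMGO at the co-expressed mu-opioid receptor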).
Assay [9] deals with Short transient receptor potential channel 6 (Mus musculus) (UniProt Q61143). The experiment in a line: inhibition of mouse TRPC6 channel, confirmation, selectivity assay for TRPC4 inhibitor project, cell-based, HEK293, membrane potential dye, duplicate (AID 434948;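 active = active in primary screen and both duplicates, each dropping signal beyond three positive-control SD with fluorescence still positive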). The note with it: HEK293 TRPC6, membrane potential dye fluorescence, at 10 µM, stimulated with maximal-effect acetylcholine; hits give high values.

The target is the same in assay [10]. The experiment in a line: activation of mouse TRPC6 channel, confirmation, selectivity assay for TRPC4 activator project, cell-based, HEK293, membrane potential dye, duplicate (AID 434950;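 active = membrane potential signal rise above negative control mean plus 3 SD in both duplicates, also active in the earlier TRPC4 screen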;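 as to activation: 0% = buffer only wells and 100% = acetylcholine maximal-effect wells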). The note with it: HEK293 TRPC6, membrane potential fluorescence, at 10 µM; hits give high values.
Assay [11] has the same target. The experiment in a line: TRPC6 potentiation by TRPC4 potentiator hits, confirmation, selectivity assay for TRPC4 potentiator project, HEK293 cells, membrane potential dye, duplicate (AID 434952). The note with it: HEK293 TRPC6, membrane potential dye fluorescence, at 10 µM, maximal acetylcholine added after compound; hits give high values.
In assay [12] the target is Short transient receptor potential channel 4 (Mus musculus) (UniProt Q9QUQ5). Briefly: calcium flux activators in TRPC4/5HT1a cells, counter-screen for TRPC4 activator project, cell-based, second counter screen, HEK293 TRPC4/5HT1a, Fluo-4 (AID 434977;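 active = calcium signal rise above buffer-control mean plus 5 SD in both duplicates, and also a hit in the primary screen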). The note with it: Fluo-4 calcium flux, at 10 µM; hits give high values.
Assay [13] is described as follows: calcium flux inhibitors in TRPC4/5HT1a cells, confirmation, counter-screen for TRPC4 inhibitor project, cell-based, second counter screen, HEK293 TRPC4/5HT1a, Fluo-4 (AID 434978;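 active = primary screen active whose calcium signal fell more than 3 SD beyond the full-serotonin control mean in both duplicate plates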;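 as to outcome: serotonin given first at submaximal then at maximal dose after compound preincubation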). The note with it: Fluo-4 calcium flux, at 10 µM, serotonin added to trigger calcium flux; hits give high values.
Assay [14] deals with TRPC4 (mouse), co-expressed with 5HT1a in HEK293. Briefly: calcium flux potentiators in TRPC4/5HT1a cells, confirmation, counter-screen for TRPC4 potentiator project, cell-based, second counter screen, HEK293 TRPC4/5HT1a, Fluo-4 (AID 434979;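 active = signal rise over 3 SD above mean of control wells given weak agonist, in both repeats and first screen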). Particulars: Fluo-4 calcium flux, at 10 µM, serotonin added at its EC20 dose; hits give high values.
Assay [15] is described as follows: calcium flux activation in mu-opioid HEK293 cells, confirmation, counter-screen for TRPC4 activator project, cell-based, HEK293 mu-opioid receptor line (AID 449723;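 active = hit in primary screen, with calcium signal over 5 SD above buffer well mean in both duplicates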;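 also: counter screen cells carry the mu-opioid receptor alone and lack TRPC4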). The note with it: Fluo-4 calcium fluorescence, at 10 µM; hits give high values.
A short description of assay [16]: calcium flux enhancement in mu-opioid HEK293 cells, confirmation, counter-screen for TRPC4 allosteric potentiator project, cell-based, HEK293 mu-opioid receptor line (AID 449724;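 active = calcium signal rise more than 3 SD above the low-dose agonist control mean, in both duplicate plates and the primary screen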;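 also: HEK293 cells carrying mu-opioid receptor only with no TRPC4 channel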). Particulars: Fluo-4 calcium flux, at 10 µM, compound added before EC20 DAMGO stimulus; hits give high values.

Chain of Short transient receptor potential channel 6 (Mus musculus) (Q61143 whole entry, looked up): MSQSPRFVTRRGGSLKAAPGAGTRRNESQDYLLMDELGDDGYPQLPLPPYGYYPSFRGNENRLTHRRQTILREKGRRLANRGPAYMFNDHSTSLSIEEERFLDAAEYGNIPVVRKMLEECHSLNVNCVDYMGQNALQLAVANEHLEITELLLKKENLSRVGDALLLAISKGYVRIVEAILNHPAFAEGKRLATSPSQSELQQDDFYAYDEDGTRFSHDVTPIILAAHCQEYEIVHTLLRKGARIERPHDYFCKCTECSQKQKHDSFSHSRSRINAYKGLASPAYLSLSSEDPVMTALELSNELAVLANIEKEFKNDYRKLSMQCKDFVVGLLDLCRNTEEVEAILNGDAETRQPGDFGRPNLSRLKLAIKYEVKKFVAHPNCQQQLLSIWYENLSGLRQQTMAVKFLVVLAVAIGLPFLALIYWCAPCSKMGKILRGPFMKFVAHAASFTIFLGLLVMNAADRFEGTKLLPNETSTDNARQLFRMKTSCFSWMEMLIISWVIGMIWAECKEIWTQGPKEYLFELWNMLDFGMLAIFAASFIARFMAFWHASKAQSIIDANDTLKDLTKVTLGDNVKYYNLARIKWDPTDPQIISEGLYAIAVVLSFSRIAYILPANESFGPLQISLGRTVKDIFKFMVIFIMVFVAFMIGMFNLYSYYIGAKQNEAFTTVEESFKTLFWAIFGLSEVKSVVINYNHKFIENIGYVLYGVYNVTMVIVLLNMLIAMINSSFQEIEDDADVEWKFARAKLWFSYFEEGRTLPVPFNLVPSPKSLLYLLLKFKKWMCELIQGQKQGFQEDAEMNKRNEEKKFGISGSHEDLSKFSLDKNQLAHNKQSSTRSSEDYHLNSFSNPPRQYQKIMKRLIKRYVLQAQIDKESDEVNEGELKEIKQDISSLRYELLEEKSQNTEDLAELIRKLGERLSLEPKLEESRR
Chain of Short transient receptor potential channel 4 (Mus musculus) (Q9QUQ5 whole entry, looked up): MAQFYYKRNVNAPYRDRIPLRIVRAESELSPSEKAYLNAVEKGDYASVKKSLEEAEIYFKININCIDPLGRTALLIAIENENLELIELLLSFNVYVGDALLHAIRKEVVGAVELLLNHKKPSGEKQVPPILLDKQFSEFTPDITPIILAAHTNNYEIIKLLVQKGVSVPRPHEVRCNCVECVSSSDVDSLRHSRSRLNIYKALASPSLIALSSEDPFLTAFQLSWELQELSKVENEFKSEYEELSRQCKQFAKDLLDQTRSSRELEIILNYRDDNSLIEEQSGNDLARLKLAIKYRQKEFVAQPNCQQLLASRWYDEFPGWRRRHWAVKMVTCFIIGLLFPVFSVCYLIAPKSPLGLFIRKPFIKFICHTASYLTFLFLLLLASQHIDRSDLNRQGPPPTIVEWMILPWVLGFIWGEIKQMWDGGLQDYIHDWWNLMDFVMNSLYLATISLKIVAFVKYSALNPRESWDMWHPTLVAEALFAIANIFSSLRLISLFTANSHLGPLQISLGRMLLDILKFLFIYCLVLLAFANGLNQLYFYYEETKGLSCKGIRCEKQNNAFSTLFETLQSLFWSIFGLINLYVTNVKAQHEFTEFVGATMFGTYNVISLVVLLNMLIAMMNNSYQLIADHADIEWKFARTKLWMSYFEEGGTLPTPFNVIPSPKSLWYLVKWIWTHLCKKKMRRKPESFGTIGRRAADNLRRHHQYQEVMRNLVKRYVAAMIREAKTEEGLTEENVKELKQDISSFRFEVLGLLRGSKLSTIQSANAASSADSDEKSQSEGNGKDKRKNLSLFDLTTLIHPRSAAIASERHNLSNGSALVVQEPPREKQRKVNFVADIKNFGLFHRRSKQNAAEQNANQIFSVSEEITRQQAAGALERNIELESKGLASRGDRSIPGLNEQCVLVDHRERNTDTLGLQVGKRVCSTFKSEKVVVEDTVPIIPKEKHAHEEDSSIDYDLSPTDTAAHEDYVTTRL

`Cc1ccc(C(=O)C2=C(O)C(=O)N(Cc3cccnc3)C2c2ccc(Cl)c(Cl)c2)o1` (stereo not drawn): the outcome in assay [1], in [2], in [3], in assay [4], in [6] and in [7] was inactive. Besides, the outcome in [8], in assay [9], in [10], in assay [11], in assay [12] and in [14] was inactive. Besides, the outcome in [15] and in [16] was inactive. Also, the values for the inhibition in assay [5] and in assay [13] were 90% (active) and 32.8% (active), respectively.
In the case of `CC(C)(C)CC(C)(C)NCC(O)COc1ccc2c(c1)CCC2` (stereo not drawn), the outcome in assay [1], in [2], in assay [3], in assay [4], in assay [6] and in [7] was inactive. Further, the outcome in assay [8], in [9], in assay [10], in assay [11], in assay [12] and in assay [13] was inactive. Besides, the result in assay [14], in [15] and in assay [16] was inactive. Also, the inhibition (commonly the change of the read-out against control, counted positive when it falls) in [5] was 100% (active).
Regarding `c1ccc(-c2ccccc2OCCOCCN2CCCCC2)cc1`, the outcome in assay [1], in [2], in [3], in assay [4], in [7] and in [8] was inactive. Also, the result in assay [9], in [10], in [11], in assay [12], in assay [14] and in [15] was inactive. For the same compound, the outcome in assay [16] was inactive. For the same compound, the inhibition in assay [5] was 94% (active); in assay [6], 44% (active); in assay [13], 33.7% (active).
Turning to `COc1cccc(C2=NN(C(=O)c3ccco3)C(c3ccco3)C2)c1` (stereo not drawn), the outcome in assay [1], in assay [2], in assay [3], in assay [4], in assay [6] and in [7] was inactive. Also, the result in [8], in assay [9], in assay [10], in assay [11], in assay [12] and in assay [14] was inactive. The outcome in assay [15] and in assay [16] was inactive. The inhibition in assay [5] is 71% (active); in assay [13], 20.6% (active).
As for `c1ccc(NC(=NCc2ccco2)c2ccccc2)cc1`, the outcome in assay [1], in assay [2], in assay [3], in assay [4], in assay [7] and in [8] was inactive. Also, the compound was classed as inactive in assay [9], in [10], in assay [11], in [12], in [13] and in [14]. Further, the result in [15] and in assay [16] was inactive. In addition, the inhibition in assay [5] is 94% (active); in assay [6], 45% (active).
Take `O=C(NCCCN1CCOCC1)c1ccc(NC(=O)C2COc3ccccc3O2)cc1` (stereo not drawn): the outcome in assay [1], in assay [2], in assay [3], in [4], in [5] and in [6] was inactive. In addition, the outcome in assay [7], in assay [8], in assay [9], in assay [11], in assay [12] and in assay [13] was inactive. Besides, the result in assay [14], in assay [15] and in assay [16] was inactive. Besides, the activation in assay [10] is 49.5% (active).
Regarding `O=C1CN=C(Nc2cccc(C(F)(F)F)c2)N1C1CCCC1`, the result in [1], in assay [2], in [3], in assay [4], in [6] and in [7] was inactive. Also, the result in assay [8], in assay [9], in [10], in assay [11], in [12] and in [14] was inactive. The result in [15] and in [16] was inactive. Further, the inhibition in assay [5] is 94% (active); in [13], 26.8% (active).
`Cc1cc(C)c(S(=O)(=O)c2ccccc2C)c(OCC(C)(C)C)n1`: the outcome in assay [1], in assay [2], in [3], in [4], in [7] and in assay [8] was inactive. The compound was called inactive in [9], in assay [10], in [11], in [12], in assay [14] and in assay [15]. Besides, in assay [16], the result was inactive. The inhibition is 91% (active) in assay [5], 43% (active) in [6] and 15.5% (active) in assay [13].
